For 42 sequences, binding signal results are on record in PMC7819943, “Rice protein-binding microarrays: a tool to detect cis-acting elements near promoter regions in rice”.

The full ranking holds about 35,000 sequences; the median of “fluorescence intensity (a.u.)” is about 10,000, and the highest 2% start at about 52,000. The full list was thinned out, with the highest values kept by preference.

The experiment concerns the target T1, OsWOX13 (Oryza sativa, UniProt Q5QMM3 1-267).
T1 sequence: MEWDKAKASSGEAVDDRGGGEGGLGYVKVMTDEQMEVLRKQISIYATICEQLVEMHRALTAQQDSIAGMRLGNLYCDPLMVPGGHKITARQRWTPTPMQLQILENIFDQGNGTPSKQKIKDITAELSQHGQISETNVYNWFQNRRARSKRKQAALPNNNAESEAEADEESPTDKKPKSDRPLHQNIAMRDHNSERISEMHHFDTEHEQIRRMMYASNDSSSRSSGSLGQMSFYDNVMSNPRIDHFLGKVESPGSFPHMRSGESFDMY
As to the kind of experiment: protein-binding microarray (RPBM); PBS, 2% BSA, 51.3 ng/ul salmon testes DNA, 50 uM zinc acetate, 200 nM TF, 25 C, 1 h; high values mean tight binding. To be noted: protein: recombinant; tags: N-terminal polyhistidine and DsRed monomer fusion (pET32a); label: CyDye5-dUTP incorporated in the synthesized complementary strand; 3' TTTTT single-stranded linker to array surface; dsDNA, one strand shown. Put shortly: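 Transcription factors were made in E. coli BL21-CodonPlus as N-terminal fusions to a polyhistidine tag and DsRed, then purified on Ni–NTA. After primer extension with Cy5-dUTP and blocking with 2% BSA, a custom Agilent array was exposed for 1 h at 25 °C to 200 nM protein in PBS, 2% BSA, salmon testes DNA and 50 µM zinc acetate. Washed arrays were scanned on an Axon 4000B, and the binding signal is per-feature fluorescence intensity in arbitrary units.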
With “TAATATTTAAATTAAACCTATAATCAAGCAGATGATTTATCGGAGTCACCTAGTGCAG”, the binding signal was 8840 fluorescence intensity (a.u.).
Then “AGTCAGATGCTCATAATTGAAAGAAATGCTAGGGCCTGAACGGAGTCACCTAGTGCAG”, with 15200 fluorescence intensity (a.u.).
Turning to “TGGCCAAATTCTGTCAATTGCATTTGATGGAGCTGGGCTTCGGAGTCACCTAGTGCAG”, the binding signal is 11200 fluorescence intensity (a.u.).
In the case of “ATACATTAATTTGATGCCCCAATAGAAGCACGCCAATCATCGGAGTCACCTAGTGCAG” it was 12000 fluorescence intensity (a.u.).
Then “TTGACTTGTACATAGTAATGATTGGCAGGTAATGACGTACCGGAGTCACCTAGTGCAG”, with 24100 fluorescence intensity (a.u.); and “GTTAGATTAGATTGGTACCTCATGTTACCTCGTACCTCATCGGAGTCACCTAGTGCAG”, with 55700 fluorescence intensity (a.u.); and “TAGTCTTGATTGATTGGCAGATGACAGCATAATAGCCGTACGGAGTCACCTAGTGCAG”, with 65200 fluorescence intensity (a.u.).
In the case of “AGCTAATTAAGCTAGTGAGAGCTAGTGGAGGTACATGGCTCGGAGTCACCTAGTGCAG” it was 11600 fluorescence intensity (a.u.); in that of “GCAGATTAGTTGTGGCAAACATTCTCTTGTGTGCAGCACTCGGAGTCACCTAGTGCAG”, 3650 fluorescence intensity (a.u.).
Consider “TATTTTAGATTGATATACAATCTTTTGTGGTGTTAGCACTCGGAGTCACCTAGTGCAG”, for which the binding signal is 52900 fluorescence intensity (a.u.).
Then “TGCTAGTTAATATAATCTACTAATTAAAATAGTCGATTGACGGAGTCACCTAGTGCAG”, with 6000 fluorescence intensity (a.u.); and “CTTAACTTTAAATATATAATTTTATAATAATTTTACGTTGCGGAGTCACCTAGTGCAG”, with 17500 fluorescence intensity (a.u.); and “ATCGTAGTGTAATTACACTGTAACTTATATGTAATTACACCGGAGTCACCTAGTGCAG”, with 12100 fluorescence intensity (a.u.).
For “ACATATAATTGCCACGTCAGCGCCACATCAATGCCACGTGCGGAGTCACCTAGTGCAG”, the binding signal is 23200 fluorescence intensity (a.u.).
Then “GCCTAATTAATCCATGATTAGCCTATGTGATGCTATAGTACGGAGTCACCTAGTGCAG”, with 52700 fluorescence intensity (a.u.).
As to “ATCTGTAATTTATTTTATTATTAGTCTACGCTTAATACTTCGGAGTCACCTAGTGCAG”, the binding signal was 22000 fluorescence intensity (a.u.).
On to “TCTAAATTTTCATGACATGGTACCATACTACAAATCCATCCGGAGTCACCTAGTGCAG”, for which the binding signal was 9500 fluorescence intensity (a.u.).
Then “TAGATGAGTTAAATATAATTATTTGTATGTTTTAATAAATCGGAGTCACCTAGTGCAG”, with 3630 fluorescence intensity (a.u.); and “TAGAATTGATGATACTAGCTATAACTTCCGAGTGAGCACACGGAGTCACCTAGTGCAG”, with 16900 fluorescence intensity (a.u.); and “TAGTTTTGTAAATGATTGAAATTTTCTAGTGTTAAATAGGCGGAGTCACCTAGTGCAG”, with 34800 fluorescence intensity (a.u.).
Turning to “CCTGATTTCCTCCTTTCAGTGAAGTGTTAAACCCTAGCTACGGAGTCACCTAGTGCAG”, the binding signal is 21500 fluorescence intensity (a.u.).
Take “GGTTGTTAGCACATGATTAATTGTATTAAAACAACTTAAACGGAGTCACCTAGTGCAG”: the binding signal was 3580 fluorescence intensity (a.u.).
Then “GTAATTGATTTTCTGGCGCGATTAAGAGCTTGGTATATAGCGGAGTCACCTAGTGCAG”, with 59200 fluorescence intensity (a.u.); and “TATTTAAATTCAAATTGAAATTCAAATTTAAATCGGATATCGGAGTCACCTAGTGCAG”, with 16800 fluorescence intensity (a.u.).
Then “TTTGATAAAATCATAGATGTAGATTTTAATGTGATCTGAGCGGAGTCACCTAGTGCAG”, with 6270 fluorescence intensity (a.u.).
Then “TAAATAAATGATTGGGCTTGTTAATGGGCTTCCTCTTCCTCGGAGTCACCTAGTGCAG”, with 41900 fluorescence intensity (a.u.); and “TCTAATTGGCTTACTTAATATGATTCGATCCTACAACCTCCGGAGTCACCTAGTGCAG”, with 53700 fluorescence intensity (a.u.); and “CCTAATTAAGTGGATTTTAGTTTTATATATTATTTAACTTCGGAGTCACCTAGTGCAG”, with 25700 fluorescence intensity (a.u.).
As for “GGTATTACTGACTGGATTACCATGTGTGCGTCACATCGGACGGAGTCACCTAGTGCAG”, the binding signal is 6490 fluorescence intensity (a.u.).
On to “GCCGCCACCTTCGCCTTTATAAAGCTTACCTTTGCTACCACGGAGTCACCTAGTGCAG”, for which the binding signal was 64800 fluorescence intensity (a.u.).
In the case of “GCTTACAATTAATGATTACCTTTTCATAAAGATTATTATTCGGAGTCACCTAGTGCAG” it was 12400 fluorescence intensity (a.u.).
Then “GATCGATTTGGTTTTGTTGATTTGATCTGGCCGGACAAGGCGGAGTCACCTAGTGCAG”, with 3980 fluorescence intensity (a.u.); and “CATTTGCTGGATGTGCTCCTTACTTAATATTTATGCATGGCGGAGTCACCTAGTGCAG”, with 52600 fluorescence intensity (a.u.); and “TGACCTAATTAATTATTTAACTAATAATAATTAGTGATTACGGAGTCACCTAGTGCAG”, with 44500 fluorescence intensity (a.u.).
On to “CTAACTCAATGATTAAAATCTCGCCAGATCCCTCCTGCGTCGGAGTCACCTAGTGCAG”, for which the binding signal was 16700 fluorescence intensity (a.u.).
In the case of “CATAATTAAAATACTTAAAATATGTGCTCGTAATTATTTACGGAGTCACCTAGTGCAG” it was 6000 fluorescence intensity (a.u.); in that of “AATTAAATTAGAGTATTCAGTTTGTATATAGTACATTTGTCGGAGTCACCTAGTGCAG”, 14000 fluorescence intensity (a.u.).
Then “GATGATTGATTGGGTTGGTTGGAACGTGCGATGGAATGATCGGAGTCACCTAGTGCAG”, with 65400 fluorescence intensity (a.u.); and “GTACCAATTTAATTTATGTATCAATAAGAACATATCATGTCGGAGTCACCTAGTGCAG”, with 22800 fluorescence intensity (a.u.); and “CCAATCCACAACATAACCATCAATCATTCATTGACGCAAGCGGAGTCACCTAGTGCAG”, with 4680 fluorescence intensity (a.u.).
Then “GATTGATGCAATTTAAATTATACTTAGTATTGGTGTATAACGGAGTCACCTAGTGCAG”, with 11400 fluorescence intensity (a.u.); and “TTGCTGATTGAAGCTGATACTGTCGTGAAATGAACCATGTCGGAGTCACCTAGTGCAG”, with 38200 fluorescence intensity (a.u.).
